# Source: PubChem BioAssay (NCI)
# Where “and” joins values, the source holds several entries; their conditions need not be identical. Identical values can stand only once. The panel holds about 79,000 compounds, 15% with a hit somewhere; the sample as a whole holds those more often. Some compounds were tested as several samples or in several runs, with calls that do not always agree. Calls of active or inactive are those of the source. Rule as the data show it: active = growth inhibition above about 70%; inactive = the rest.
# Test: NCI Yeast Anticancer Drug Screen. Data for the cln2 rad14 strain (AID 165);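 also: 0% = growth equal to vehicle treated cultures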
# Conditions: S. cerevisiae cln2 rad14 strain, at 50.0 µM (retest, dose inferred, filed as 5.0), stronger effect = higher value
# Method in brief: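 cln2 rad14 yeast strain; compound exposure; growth inhibition read vs vehicle controls.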
row,Structure (SMILES),growth inhibition
1,O=C1/C(=C/c2ccccc2)CCCC1CN1CCCCC1 (stereo not drawn),69% (inactive)
2,CCOC1(c2cccc([N+](=O)[O-])c2)c2ccccc2Oc2ccccc21,30% (inactive)
3,N/C(=N/N=C/c1cc(Br)cc(Br)c1O)NO,99% (active)
4,C[Si](C)(C)/C=C/CCNC(C#N)c1ccccc1 (stereo not drawn),97% (active)
5,CCCCCCCCCCCCCCCCOP(=O)(O)OCC(N)C(=O)O (stereo not drawn),99% (active)
6,O=[N+]([O-])c1cc(S(=O)(=O)Nc2ccccc2)ccc1Nc1ccccc1,91% (active)
7,COc1cc2ccnc(-c3c4ccccc4c(N)c4c(OC)c(OC)ccc34)c2cc1OC,22% (inactive)
8,CCOC(=O)C(Br)C(Br)c1ccccc1Cl (stereo not drawn),99% (active)
9,Cc1cc(C)c(NC(=S)NC(=O)c2ccccc2)cc1C,15% (inactive)
10,CNCCCNc1c2ccccc2nc2cccc([N+](=O)[O-])c12,95% (active)
11,CNC(=O)OCc1c(COC(=O)NC)c(-c2ccc(Cl)cc2)n2c1CCC2,38% (inactive)
12,CCCCCCOC(=O)NCCOC(=O)Nc1ccccc1,19% (inactive)
13,C[C](C)(C)[Ge]([O][Ge]([c]1ccccc1)[c]1ccccc1)([O][Ge]([c]1ccccc1)[c]1ccccc1)[C](C)(C)C,82% (active)
14,CCc1c(Cl)c(C)cc(O)c1Cl,44% (inactive)
15,Cc1nc(Nc2ccccc2[N+](=O)[O-])sc1C(=O)CC(=O)C(=O)Nc1c(C(C)C)cccc1C(C)C,12% (inactive)
16,O=[N+]([O-])c1cccc2nc3ccccc3c(NCCCn3ccnc3[N+](=O)[O-])c12,97% (active)
17,CCCCCCC(O)CNCc1ccnc2ccc(OC)cc12 (stereo not drawn),43% (inactive)
18,C=C1CCC(O)C/C1=C/C=C1\CCCC2(C)C1CCC2C(C)CCCC(C)C (stereo not drawn),19% (inactive)
19,NC1=NNC2(C(N)=N1)c1ccccc1-c1ccccc12,57% (inactive)
20,COc1cc2cc3c4cc(OC)c(OC)cc4cc[n+]3c(C)c2cc1OC,26% (inactive)
21,COC(=O)NC1C(C)OC(OC2C/C=C(/C)C3C=CC4C(OC5CC(OC6CC(O)C(OC7CC(O)C(OC)C(C)O7)C(C)O6)C(O)C(C)O5)C(C)CC(C)C4C3(C)/C(O)=C3\C(=O)OC4(CC(C)C(CO)=CC4/C=C\2C)C3=O)CC1(C)[N+](=O)[O-] (stereo not drawn),33% (inactive)
22,O=C1CSC(c2cccc(Cl)c2)N1c1ccc(-c2ccc(-n3c(-c4ccccc4)nc4ccccc4c3=O)cc2)cc1 (stereo not drawn),46% (inactive)
23,CCOC(=O)C(C(=O)OCC)=P(c1ccccc1)(c1ccccc1)c1ccccc1,-3% (inactive)
24,COc1ccc(N=CN(C)C)c(C)c1,96% (active)
25,Cc1cc(S(=O)(=O)Nc2nnc3cnc4ccccc4n23)c(S)cc1Cl,54% (inactive)
26,O=C(Oc1ccc2c(c1)CN(Cc1ccccc1)CO2)c1ccccc1,39% (inactive)
27,CN(C)[C@@H]1C(=O)C(C(N)=O)=C(O)[C@@]2(O)C(=O)C3=C(O)c4c(O)cccc4C[C@H]3C[C@@H]12,99% (active)
28,O=[N+]([O-])c1ccc2c(c1)/C(=N/N=C1c3ccccc3Cc3ccccc31)c1cc([N+](=O)[O-])cc([N+](=O)[O-])c1-2,97% (active)
29,Cc1cc(N(CCOS(C)(=O)=O)CCOS(C)(=O)=O)ccc1C=Nc1ccc(-c2nc(Cc3ccccc3)sc2C)cc1,-12% (inactive) and 35% (inactive)

# Same assay, conditions: S. cerevisiae cln2 rad14 strain, at 50.0 µM, stronger effect = higher value
row,Structure (SMILES),growth inhibition
1,O=C1/C(=C/c2ccccc2)CCCC1CN1CCCCC1 (stereo not drawn),75.4% (active)
2,CCOC1(c2cccc([N+](=O)[O-])c2)c2ccccc2Oc2ccccc21,3.8% (inactive)
3,N/C(=N/N=C/c1cc(Br)cc(Br)c1O)NO,92.3% (active)
4,C[Si](C)(C)/C=C/CCNC(C#N)c1ccccc1 (stereo not drawn),90.2% (active)
5,CCCCCCCCCCCCCCCCOP(=O)(O)OCC(N)C(=O)O (stereo not drawn),98% (active)
6,O=[N+]([O-])c1cc(S(=O)(=O)Nc2ccccc2)ccc1Nc1ccccc1,80.2% (active)
7,COc1cc2ccnc(-c3c4ccccc4c(N)c4c(OC)c(OC)ccc34)c2cc1OC,10.8% (inactive)
8,CCOC(=O)C(Br)C(Br)c1ccccc1Cl (stereo not drawn),99.4% (active)
9,Cc1cc(C)c(NC(=S)NC(=O)c2ccccc2)cc1C,2.25% (inactive)
10,CNCCCNc1c2ccccc2nc2cccc([N+](=O)[O-])c12,91.3% (active)
11,CNC(=O)OCc1c(COC(=O)NC)c(-c2ccc(Cl)cc2)n2c1CCC2,84% (active)
12,CCCCCCOC(=O)NCCOC(=O)Nc1ccccc1,6.5% (inactive)
13,C[C](C)(C)[Ge]([O][Ge]([c]1ccccc1)[c]1ccccc1)([O][Ge]([c]1ccccc1)[c]1ccccc1)[C](C)(C)C,67.8% (inactive)
14,CCc1c(Cl)c(C)cc(O)c1Cl,77.2% (active)
15,Cc1nc(Nc2ccccc2[N+](=O)[O-])sc1C(=O)CC(=O)C(=O)Nc1c(C(C)C)cccc1C(C)C,47.1% (inactive)
16,O=[N+]([O-])c1cccc2nc3ccccc3c(NCCCn3ccnc3[N+](=O)[O-])c12,87.4% (active)
17,CCCCCCC(O)CNCc1ccnc2ccc(OC)cc12 (stereo not drawn),72.2% (active)
18,C=C1CCC(O)C/C1=C/C=C1\CCCC2(C)C1CCC2C(C)CCCC(C)C (stereo not drawn),4.95% (inactive)
19,NC1=NNC2(C(N)=N1)c1ccccc1-c1ccccc12,81% (active)
20,COc1cc2cc3c4cc(OC)c(OC)cc4cc[n+]3c(C)c2cc1OC,15.2% (inactive)
21,COC(=O)NC1C(C)OC(OC2C/C=C(/C)C3C=CC4C(OC5CC(OC6CC(O)C(OC7CC(O)C(OC)C(C)O7)C(C)O6)C(O)C(C)O5)C(C)CC(C)C4C3(C)/C(O)=C3\C(=O)OC4(CC(C)C(CO)=CC4/C=C\2C)C3=O)CC1(C)[N+](=O)[O-] (stereo not drawn),14.8% (inactive)
22,O=C1CSC(c2cccc(Cl)c2)N1c1ccc(-c2ccc(-n3c(-c4ccccc4)nc4ccccc4c3=O)cc2)cc1 (stereo not drawn),41.6% (inactive)
23,CCOC(=O)C(C(=O)OCC)=P(c1ccccc1)(c1ccccc1)c1ccccc1,-2.05% (inactive)
24,COc1ccc(N=CN(C)C)c(C)c1,92% (active)
25,Cc1cc(S(=O)(=O)Nc2nnc3cnc4ccccc4n23)c(S)cc1Cl,52% (inactive)
26,O=C(Oc1ccc2c(c1)CN(Cc1ccccc1)CO2)c1ccccc1,21.9% (inactive)
27,CN(C)[C@@H]1C(=O)C(C(N)=O)=C(O)[C@@]2(O)C(=O)C3=C(O)c4c(O)cccc4C[C@H]3C[C@@H]12,84.7% (active)
28,O=[N+]([O-])c1ccc2c(c1)/C(=N/N=C1c3ccccc3Cc3ccccc31)c1cc([N+](=O)[O-])cc([N+](=O)[O-])c1-2,85.8% (active)
29,Cc1cc(N(CCOS(C)(=O)=O)CCOS(C)(=O)=O)ccc1C=Nc1ccc(-c2nc(Cc3ccccc3)sc2C)cc1,86.2% (active) and 27.1% (inactive)
